Test results: the supplement of paper PMC10849652
Targets with a hit are over-represented here; the source holds about 7,900 in all. About 0.6% of all pairs of compound and target were hits.

Tests used:
Assay in all cases: log2 fold change, soluble protein after heating vs DMSO (PISA); higher = thermal stabilisation; K562 cells, 10 uM, 30 min; active = over 0.2 and 3.5 SD of the protein, either way, in both replicates (recomputed)
[1] = compound: COC1=CC=C(C=C1)CN2C=CC3=C2C=C(C=C3)C(=O)NO
Outline: (§1)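 Quantification of soluble protein used TMTpro 16plex LC-MS/MS, with channel sums equalised. Samples were the supernatant after 21,000xg for 90 min of pooled aliquots from K562 cells (2×10^6 cells/mL) treated with 10 μM compound for 30 min, heated for 3 min over 48°C-58°C, and extracted in PBS with 0.5% NP-40 at 4°C. Values, from duplicates, describe thermal stability against control samples on a log2 fold-change scale.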

[2] = compound: CON(C)C(=O)N1N=C(c2cc(F)ccc2F)S[C@@]1(CCCN)c1ccccc1 [filanesib]
Outline: as §1

[3] = compound: CO[C@H]1C[C@@H]2CC[C@@H](C)[C@@](O)(O2)C(=O)C(=O)N2CCCC[C@H]2C(=O)O[C@H]([C@H](C)C[C@@H]2CC[C@H](n3cnnn3)[C@H](OC)C2)CC(=O)[C@H](C)/C=C(\C)[C@@H](O)[C@@H](OC)C(=O)[C@H](C)C[C@H](C)/C=C/C=C/C=C/1C [zotarolimus]
Outline: as §1

[4] = compound: COc1cc(C(=O)O)ccc1NC(=O)[C@@H]1N[C@@H](CC(C)(C)C)[C@](C#N)(c2ccc(Cl)cc2F)[C@H]1c1cccc(Cl)c1F [idasanutlin]
Outline: as §1

[5] = compound: COc1cc(Nc2ncc3c(n2)-c2ccc(Cl)cc2C(c2c(F)cccc2OC)=NC3)ccc1C(=O)O [alisertib]
Outline: as §1

[6] = compound: COc1cc2nc(-c3cc(F)ccc3O)nc(N[C@@H]3CNC[C@H]3C(C)(C)O)c2cc1OC
Outline: as §1

[7] = compound: COc1cc2ncnc(Nc3ccc(F)c(Cl)c3)c2cc1OCCCN1CCOCC1 [gefitinib]
Outline: as §1

[8] = compound: COc1cccc2cc(-c3nc([C@H]4CC[C@H](C(=O)O)CC4)n4ncnc(N)c34)[nH]c12
Outline: as §1

[9] = compound: CS(=O)(=O)CCNCc1ccc(-c2ccc3ncnc(Nc4ccc(OCc5cccc(F)c5)c(Cl)c4)c3c2)o1 [lapatinib]
Outline: as §1

[10] = compound: CS(=O)(=O)N1CCN(Cc2cc3nc(-c4cccc5[nH]ncc45)nc(N4CCOCC4)c3s2)CC1 [pictilisib]
Outline: as §1

[11] = compound: CS(=O)(=O)c1ccc(-c2cnc(N)c(C(=O)Nc3ccccc3)n2)cc1
Outline: as §1

[12] = compound: C[C@@H](Oc1cc(-c2cnn(C3CCNCC3)c2)cnc1N)c1c(Cl)ccc(F)c1Cl [crizotinib]
Outline: as §1

[13] = compound: C[C@@H]1COCCN1C2=NC(=NC(=C2)C3(CC3)S(=O)(=O)C)C4=C5C=CNC5=CC=C4
Outline: as §1

[14] = compound: C[C@H](C1=CC=C(C=C1)C(=O)NC2=C3C=CNC3=NC=C2)N
Outline: as §1

[15] = compound: C[C@H](Nc1ncnc2nc[nH]c12)c1cc2cccc(Cl)c2c(=O)n1-c1ccccc1 [duvelisib]
Outline: as §1

[16] = compound: Cc1cc(Nc2cc(CN3CCOCC3)c3nc(C)c(Cc4ccc(Cl)cc4F)n3n2)n[nH]1 [gandotinib]
Outline: as §1

[17] = compound: Cc1cc(Nc2cc(N3CCN(C)CC3)nc(Sc3ccc(NC(=O)C4CC4)cc3)n2)n[nH]1 [tozasertib]
Outline: as §1

[18] = compound: Cc1cc(SCc2sc(-c3ccc(C(F)(F)F)cc3)nc2C)ccc1OCC(=O)O
Outline: as §1

[19] = compound: Cc1ccc(-n2nc(C(C)(C)C)cc2NC(=O)Nc2ccc(OCCN3CCOCC3)c3ccccc23)cc1 [doramapimod]
Outline: as §1

[20] = compound: Cc1ccc(C(=O)N(CCCN)[C@@H](c2nc3cc(Cl)ccc3c(=O)n2Cc2ccccc2)C(C)C)cc1 [ispinesib]
Outline: as §1

Measured: log2 fold change

SERINC3 (UniProt Q13530)
Chain of UniProt Q13530 (Q13530 whole entry, looked up): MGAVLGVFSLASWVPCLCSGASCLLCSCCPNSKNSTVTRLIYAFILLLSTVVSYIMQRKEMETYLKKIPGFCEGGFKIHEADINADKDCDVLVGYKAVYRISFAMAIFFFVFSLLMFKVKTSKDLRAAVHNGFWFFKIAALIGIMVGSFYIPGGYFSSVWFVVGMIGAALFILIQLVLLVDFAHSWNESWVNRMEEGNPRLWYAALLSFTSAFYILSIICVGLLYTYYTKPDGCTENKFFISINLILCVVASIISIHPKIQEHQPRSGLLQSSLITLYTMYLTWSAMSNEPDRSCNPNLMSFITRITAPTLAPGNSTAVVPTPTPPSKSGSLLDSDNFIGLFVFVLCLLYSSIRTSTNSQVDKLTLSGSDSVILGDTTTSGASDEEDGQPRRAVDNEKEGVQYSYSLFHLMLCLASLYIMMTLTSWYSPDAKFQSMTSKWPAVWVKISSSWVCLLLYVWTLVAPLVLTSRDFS
inactive: [1] -0.015 | [2] -0.222 | [3] -0.062 | [4] 0.136 | [5] 0 | [6] -0.17 | [7] -0.069 | [8] 0.042 | [9] -0.181 | [10] 0.181 | [11] 0.15 | [12] -0.228 | [13] 0.017 | [14] 0.225 | [15] 0.162 | [16] -0.088 | [17] 0.046 | [18] 0.096 | [19] -0.051 | [20] -0.17

RPS15 (UniProt P62841)
active: [14] 0.45
inactive: [1] 0.086 | [2] 0.192 | [3] -0.082 | [4] 0.049 | [5] -0.107 | [6] 0.027 | [7] 0.008 | [8] -0.147 | [9] -0.01 | [10] -0.054 | [11] 0.032 | [12] 0 | [13] -0.174 | [15] -0.078 | [16] 0.137 | [17] -0.071 | [18] -0.045 | [19] 0.032 | [20] -0.003

RPS9 (UniProt P46781)
inactive: [1] -0.036 | [2] 0.237 | [3] 0.032 | [4] 0.098 | [5] -0.101 | [6] -0.083 | [7] -0.055 | [8] -0.211 | [9] 0.084 | [10] -0.195 | [11] -0.075 | [12] 0.02 | [13] -0.401 | [14] 0.278 | [15] -0.146 | [16] 0.188 | [17] 0.055 | [18] 0.024 | [19] 0.174 | [20] -0.04

RPS14 (UniProt P62263)
inactive: [1] 0.034 | [2] 0.046 | [3] 0.028 | [4] 0.062 | [5] -0.209 | [6] -0.047 | [7] -0.048 | [8] -0.154 | [9] 0.132 | [10] -0.321 | [11] -0.049 | [12] -0.075 | [13] -0.22 | [14] 0.183 | [15] -0.131 | [16] 0.056 | [17] 0.016 | [18] 0.023 | [19] 0.071 | [20] 0.002

RPRD1B (UniProt Q9NQG5)
Chain of UniProt Q9NQG5 (Q9NQG5 whole entry, looked up): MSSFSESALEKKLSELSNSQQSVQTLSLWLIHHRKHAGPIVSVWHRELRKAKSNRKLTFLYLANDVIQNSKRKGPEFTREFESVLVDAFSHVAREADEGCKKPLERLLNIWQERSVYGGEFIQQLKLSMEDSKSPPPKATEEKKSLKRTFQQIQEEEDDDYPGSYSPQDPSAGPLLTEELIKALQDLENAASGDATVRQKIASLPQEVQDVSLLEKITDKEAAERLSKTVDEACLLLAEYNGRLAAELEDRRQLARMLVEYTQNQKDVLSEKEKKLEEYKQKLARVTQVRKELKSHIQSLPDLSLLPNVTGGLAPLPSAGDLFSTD
inactive: [1] 0.014 | [2] 0.022 | [3] -0.018 | [4] -0.031 | [5] -0.011 | [6] 0.106 | [7] 0.037 | [8] 0.061 | [9] -0.004 | [10] 0.019 | [11] -0.104 | [12] 0.072 | [13] 0.062 | [14] -0.042 | [15] 0.078 | [16] -0.227 | [17] 0.023 | [18] 0.062 | [19] -0.044 | [20] 0.039

RAD51 (UniProt Q06609)
Chain of UniProt Q06609 (Q06609 whole entry, looked up): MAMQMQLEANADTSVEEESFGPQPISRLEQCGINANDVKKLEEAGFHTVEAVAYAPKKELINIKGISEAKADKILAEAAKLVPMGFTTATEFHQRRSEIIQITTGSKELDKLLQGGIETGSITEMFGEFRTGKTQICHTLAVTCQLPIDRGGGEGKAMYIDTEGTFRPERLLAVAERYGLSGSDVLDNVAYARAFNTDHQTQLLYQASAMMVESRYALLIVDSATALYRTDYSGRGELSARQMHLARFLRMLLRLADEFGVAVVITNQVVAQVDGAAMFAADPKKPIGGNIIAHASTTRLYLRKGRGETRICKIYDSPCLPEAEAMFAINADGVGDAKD
inactive: [1] -0.057 | [2] 0.003 | [3] -0.034 | [4] -0.072 | [5] 0.041 | [6] -0.022 | [7] -0.07 | [8] 0.012 | [9] -0.024 | [10] -0.02 | [11] 0.005 | [12] -0.061 | [13] -0.079 | [14] -0.019 | [15] 0.108 | [16] 0.01 | [17] -0.026 | [18] -0.005 | [19] -0.025 | [20] -0.009

SFXN5 (UniProt Q8TD22)
Chain of UniProt Q8TD22 (Q8TD22 whole entry, looked up): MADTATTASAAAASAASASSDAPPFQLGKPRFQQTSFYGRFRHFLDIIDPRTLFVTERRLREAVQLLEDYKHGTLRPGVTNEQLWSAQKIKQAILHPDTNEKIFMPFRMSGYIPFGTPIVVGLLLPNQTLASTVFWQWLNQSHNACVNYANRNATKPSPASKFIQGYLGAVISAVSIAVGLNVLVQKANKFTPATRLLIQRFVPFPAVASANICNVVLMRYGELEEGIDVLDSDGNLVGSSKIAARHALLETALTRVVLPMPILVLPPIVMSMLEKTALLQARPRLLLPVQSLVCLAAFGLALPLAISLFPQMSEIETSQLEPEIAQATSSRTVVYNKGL
inactive: [1] -0.104 | [2] -0.007 | [3] 0.025 | [4] -0.172 | [5] 0.027 | [6] -0.019 | [7] -0.013 | [8] 0.035 | [9] 0.017 | [10] 0.061 | [11] 0.144 | [12] 0.021 | [13] 0.073 | [14] -0.137 | [15] -0.07 | [16] -0.026 | [17] -0.015 | [18] 0.076 | [19] -0.055 | [20] 0.049

SAMSN1 isoform 3 (UniProt Q9NSI8)
Chain of UniProt Q9NSI8 (Q9NSI8 whole entry, looked up): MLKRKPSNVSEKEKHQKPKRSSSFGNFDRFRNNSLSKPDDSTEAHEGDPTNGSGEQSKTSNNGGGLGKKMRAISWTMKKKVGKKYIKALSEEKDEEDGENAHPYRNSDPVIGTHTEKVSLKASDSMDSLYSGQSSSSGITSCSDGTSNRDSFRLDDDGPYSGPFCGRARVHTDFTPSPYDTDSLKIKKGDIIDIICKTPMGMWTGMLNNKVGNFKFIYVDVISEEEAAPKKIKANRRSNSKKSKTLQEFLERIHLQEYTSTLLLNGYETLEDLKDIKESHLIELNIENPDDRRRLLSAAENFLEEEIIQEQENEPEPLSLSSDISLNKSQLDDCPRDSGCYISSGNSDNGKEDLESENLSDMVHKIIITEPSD
inactive: [1] 0.013 | [2] -0.021 | [3] 0.034 | [4] -0.026 | [5] 0.007 | [6] -0.001 | [7] 0.007 | [8] -0.029 | [9] -0.009 | [10] -0.001 | [11] 0.024 | [12] -0.082 | [13] 0.043 | [14] -0.027 | [15] 0.006 | [16] -0.077 | [17] -0.013 | [18] 0.019 | [19] -0.052 | [20] -0.069

RPP25L (UniProt Q8N5L8)
Chain of UniProt Q8N5L8 (Q8N5L8 whole entry, looked up): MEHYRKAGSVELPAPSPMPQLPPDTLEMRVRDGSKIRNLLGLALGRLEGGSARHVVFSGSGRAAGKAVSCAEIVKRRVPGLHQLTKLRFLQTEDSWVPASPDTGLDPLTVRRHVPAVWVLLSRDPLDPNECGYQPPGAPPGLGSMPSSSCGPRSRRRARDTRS
inactive: [1] 0.107 | [2] 0.012 | [3] -0.002 | [4] 0.069 | [5] -0.093 | [6] -0.12 | [7] 0.054 | [8] -0.068 | [9] 0.042 | [10] -0.052 | [11] -0.031 | [12] 0.059 | [13] -0.014 | [14] 0.145 | [15] 0.06 | [16] 0.045 | [17] -0.01 | [18] -0.019 | [19] -0.005 | [20] -0.027

RNF14 (UniProt Q9UBS8)
Chain of UniProt Q9UBS8 (Q9UBS8 whole entry, looked up): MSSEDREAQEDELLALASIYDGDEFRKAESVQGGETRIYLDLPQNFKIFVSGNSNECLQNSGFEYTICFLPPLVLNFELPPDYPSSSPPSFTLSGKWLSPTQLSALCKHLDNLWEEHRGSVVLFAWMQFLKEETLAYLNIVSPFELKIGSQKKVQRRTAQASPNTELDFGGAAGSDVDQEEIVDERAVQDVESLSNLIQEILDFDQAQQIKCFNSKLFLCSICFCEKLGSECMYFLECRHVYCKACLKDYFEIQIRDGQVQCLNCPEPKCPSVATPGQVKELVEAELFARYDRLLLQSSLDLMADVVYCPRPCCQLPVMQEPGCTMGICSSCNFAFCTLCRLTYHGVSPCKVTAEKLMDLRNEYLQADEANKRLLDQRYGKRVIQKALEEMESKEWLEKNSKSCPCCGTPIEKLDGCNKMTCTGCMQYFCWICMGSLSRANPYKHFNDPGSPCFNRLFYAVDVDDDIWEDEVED
inactive: [1] 0.034 | [2] -0.093 | [3] 0.018 | [4] 0.043 | [5] -0.035 | [6] -0.038 | [7] 0.003 | [8] -0.048 | [9] 0.006 | [10] 0.045 | [11] 0.034 | [12] 0.014 | [13] 0.081 | [14] -0.053 | [15] 0.031 | [16] 0.001 | [17] 0.058 | [18] 0.041 | [19] -0.025 | [20] -0.032

RPS12 (UniProt P25398)
inactive: [1] -0.009 | [2] 0.018 | [3] -0.026 | [4] 0.048 | [5] -0.17 | [6] -0.057 | [7] -0.02 | [8] -0.159 | [9] 0.062 | [10] -0.033 | [11] -0.041 | [12] 0.078 | [13] -0.098 | [14] 0.165 | [15] -0.061 | [16] 0.124 | [17] -0.003 | [18] -0.011 | [19] 0.012 | [20] 0.017

RPS2 (UniProt P15880)
inactive: [1] -0.049 | [2] 0.214 | [3] -0.013 | [4] 0.114 | [5] -0.1 | [6] -0.027 | [7] -0.05 | [8] -0.184 | [9] 0.094 | [10] -0.143 | [11] -0.045 | [12] 0.043 | [13] -0.369 | [14] 0.286 | [15] -0.162 | [16] 0.202 | [17] -0.007 | [18] 0.007 | [19] 0.131 | [20] -0.162

SLC19A1 (UniProt P41440)
Chain of UniProt P41440 (P41440 whole entry, looked up): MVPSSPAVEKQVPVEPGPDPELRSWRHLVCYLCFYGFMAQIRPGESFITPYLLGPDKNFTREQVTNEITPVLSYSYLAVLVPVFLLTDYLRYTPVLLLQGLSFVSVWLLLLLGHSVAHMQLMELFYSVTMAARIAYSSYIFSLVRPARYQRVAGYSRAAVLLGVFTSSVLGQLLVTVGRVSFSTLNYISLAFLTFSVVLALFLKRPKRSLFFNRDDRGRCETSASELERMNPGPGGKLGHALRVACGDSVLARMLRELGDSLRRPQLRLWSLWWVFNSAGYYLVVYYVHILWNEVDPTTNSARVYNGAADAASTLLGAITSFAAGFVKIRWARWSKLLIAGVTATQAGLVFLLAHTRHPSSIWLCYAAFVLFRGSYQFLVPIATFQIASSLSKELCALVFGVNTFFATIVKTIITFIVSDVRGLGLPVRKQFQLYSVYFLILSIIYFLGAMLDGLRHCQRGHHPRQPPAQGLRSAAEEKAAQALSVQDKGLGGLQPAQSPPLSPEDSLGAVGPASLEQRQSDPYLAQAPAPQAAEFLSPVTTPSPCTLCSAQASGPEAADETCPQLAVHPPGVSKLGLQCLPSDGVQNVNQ
inactive: [1] 0.047 | [2] -0.164 | [3] -0.106 | [4] 0.023 | [5] -0.034 | [6] 0.003 | [7] 0 | [8] 0.086 | [9] -0.066 | [10] -0.026 | [11] -0.097 | [12] 0.086 | [13] 0.041 | [14] -0.088 | [15] 0.135 | [16] -0.107 | [17] -0.04 | [18] 0.012 | [19] -0.037 | [20] 0.083

SLC18B1 (UniProt Q6NT16)
Chain of UniProt Q6NT16 (Q6NT16 whole entry, looked up): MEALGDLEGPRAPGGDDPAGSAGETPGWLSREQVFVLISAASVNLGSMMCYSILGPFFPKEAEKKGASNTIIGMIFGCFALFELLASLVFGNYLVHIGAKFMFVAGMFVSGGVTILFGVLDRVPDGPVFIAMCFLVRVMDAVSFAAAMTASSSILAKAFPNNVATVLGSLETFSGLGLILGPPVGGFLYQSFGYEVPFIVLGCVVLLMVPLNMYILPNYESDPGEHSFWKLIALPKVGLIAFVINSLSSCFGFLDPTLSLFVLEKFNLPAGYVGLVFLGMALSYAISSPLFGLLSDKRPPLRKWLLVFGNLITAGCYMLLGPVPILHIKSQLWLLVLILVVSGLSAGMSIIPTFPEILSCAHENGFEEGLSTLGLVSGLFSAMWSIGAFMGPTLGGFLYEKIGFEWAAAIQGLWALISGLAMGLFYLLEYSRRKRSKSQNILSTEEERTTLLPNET
inactive: [1] 0.072 | [2] -0.094 | [3] -0.068 | [4] 0.083 | [5] 0.022 | [6] 0.058 | [7] 0.01 | [8] 0.087 | [9] -0.061 | [10] 0.067 | [11] 0.027 | [13] 0.06 | [14] -0.034 | [15] 0.047 | [16] 0.092 | [17] -0.097 | [18] -0.07 | [19] -0.002 | [20] -0.193
active: [12] -0.404

RPTOR (UniProt Q8N122)
Chain of UniProt Q8N122 (Q8N122 whole entry, looked up): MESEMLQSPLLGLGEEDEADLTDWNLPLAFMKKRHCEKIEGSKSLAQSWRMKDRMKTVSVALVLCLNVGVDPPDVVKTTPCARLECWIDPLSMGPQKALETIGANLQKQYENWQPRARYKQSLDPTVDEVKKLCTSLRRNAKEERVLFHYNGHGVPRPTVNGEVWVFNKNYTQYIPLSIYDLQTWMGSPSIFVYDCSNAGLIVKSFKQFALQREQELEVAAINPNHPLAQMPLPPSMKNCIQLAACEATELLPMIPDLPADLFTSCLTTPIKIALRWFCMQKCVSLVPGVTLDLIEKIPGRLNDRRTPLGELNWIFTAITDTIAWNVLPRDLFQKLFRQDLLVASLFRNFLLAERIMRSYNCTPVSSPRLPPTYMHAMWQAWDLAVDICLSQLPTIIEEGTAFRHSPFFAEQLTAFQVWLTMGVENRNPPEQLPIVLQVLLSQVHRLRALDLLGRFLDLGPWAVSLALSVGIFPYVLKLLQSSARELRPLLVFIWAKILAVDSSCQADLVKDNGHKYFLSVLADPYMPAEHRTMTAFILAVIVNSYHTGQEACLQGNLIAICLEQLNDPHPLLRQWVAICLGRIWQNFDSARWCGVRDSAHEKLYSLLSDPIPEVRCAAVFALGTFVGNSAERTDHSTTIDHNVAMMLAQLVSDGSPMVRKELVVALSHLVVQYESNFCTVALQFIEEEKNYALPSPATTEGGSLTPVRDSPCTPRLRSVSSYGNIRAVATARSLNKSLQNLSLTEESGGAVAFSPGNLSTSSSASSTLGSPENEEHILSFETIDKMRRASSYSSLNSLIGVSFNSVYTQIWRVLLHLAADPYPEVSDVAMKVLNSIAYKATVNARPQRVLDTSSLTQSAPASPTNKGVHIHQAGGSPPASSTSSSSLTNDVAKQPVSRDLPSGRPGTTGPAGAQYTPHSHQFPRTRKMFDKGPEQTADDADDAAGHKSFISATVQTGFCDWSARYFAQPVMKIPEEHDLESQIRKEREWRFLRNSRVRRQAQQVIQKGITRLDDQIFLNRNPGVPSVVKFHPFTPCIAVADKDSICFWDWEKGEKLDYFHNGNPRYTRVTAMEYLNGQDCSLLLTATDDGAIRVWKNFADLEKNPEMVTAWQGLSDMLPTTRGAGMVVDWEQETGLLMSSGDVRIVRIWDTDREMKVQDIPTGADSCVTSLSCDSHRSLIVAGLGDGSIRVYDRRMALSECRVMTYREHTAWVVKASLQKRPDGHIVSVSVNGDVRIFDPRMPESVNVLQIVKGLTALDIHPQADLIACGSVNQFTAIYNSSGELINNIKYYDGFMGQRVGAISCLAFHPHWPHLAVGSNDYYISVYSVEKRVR
inactive: [1] 0.042 | [2] -0.077 | [3] -0.194 | [4] -0.066 | [5] -0.054 | [6] -0.056 | [7] 0.007 | [8] -0.072 | [9] 0.028 | [10] -0.022 | [11] 0.012 | [12] -0.188 | [13] -0.031 | [14] 0.033 | [15] 0.045 | [16] -0.115 | [17] 0 | [18] 0.01 | [19] -0.009 | [20] -0.114
